Screening data (PubChem BioAssay)
This is a sample that favours compounds with a hit; in the whole collection about 12% have one here.
Shiga toxin inh: inhibitors of Shiga toxin in Vero cells; inhibition, % at 38.7 µM; 290,000 tested, 9.2% active; Vero cells, Shiga toxin protein synthesis inhibition reporter; in the data active = inhibition mostly above about 28%, no sharp cut-off; inactive = mostly below about 43%; also: 0% is about no effect
Cycloheximide cs: counter-screen for Shiga toxin inhibitors: cycloheximide protein synthesis inhibition | cell reporter, cycloheximide protein synthesis inhibition counterscreen | max response, % | 300,000 tested, 12% active; in the data active = max response mostly above about 13%, no sharp cut-off; inactive = mostly below about 14%; also: read at 38.3 µM for the half of the compounds with a filed dose; 0% is about no effect
MARV entry inh: blocks Marburg virus binding to or entry into cells; Potency, µM (series often up to 37.8 µM), for the others: at the highest dose activity change, negative = inhibition, most hits filed as inhibitors; AID 540276; 300,000 tested, 1.8% active; Marburg virus pseudotyped entry inhibition, cell reporter; calls by dose curve; tested in HEK293 cells; also: potency is read from the fitted curve at half-maximal effect; % is scaled to controls: 0 for no effect and ±100 for the full control effect
Lassa entry inh: inhibitors of Lassa virus binding or cell entry; AID 540256; Lassa virus pseudotype entry inhibition, cell reporter; Potency, µM (titrated, usually from 37.9 µM), for the others: top-dose activity change, negative = inhibition, usual class: inhibitors; 300,000 tested, 1.2% active; calls by dose curve; tested in HEK293 cells; also: potency is read from the fitted curve at half-maximal effect; % is scaled to controls: 0 for no effect and ±100 for the full control effect; nearly all actives have a fitted effect of over 50% in size
The depositor's hits bear a star; ? = inconclusive; · = no result given; + = active, no number; [ ] = remark or other dose.

SMILES | Shiga toxin inh | Cycloheximide cs | MARV entry inh | Lassa entry inh
CC=COC(=O)N[C@@H](c1ccccc1)[C@]1(C(C)=O)CCCC1=O | · | · | -6%[14.2 µM] | ?
CNC(=O)c1cc(C)c(-c2ccccc2)s1 | 35 | 46* | -2% | 17%
COC(=O)c1cc2n(n1)CCN(Cc1ccccc1Cl)C2=O | -3 | -1 | -3% | 3%
Cc1cc(C)cc(NC(=O)CSc2nnc(CNC(=O)c3c(F)cccc3Cl)o2)c1 | · | · | ? | 15%[46.1 µM]
Cc1cc(N2CCC(C)CC2)n2ncc(-c3ccccc3)c2n1 | 132* | 44* | ? | ?
COc1ccccc1C(=O)Nc1c(C(=O)N(C)c2ccccc2)sc2nc(C)cc(C)c12 | · | · | 1%[46.1 µM] | 16%[46.1 µM]
Cc1cc(Cl)ccc1OCC(=O)NC1CCCC1 | 37 | 34* | ? | -6%
COc1cc(N2CCN(C(C)C)CC2)ccc1Nc1nc(Nc2ccc(F)cc2C(N)=O)c2cc[nH]c2n1 | · | · | · | 25µM*
CN(C(=O)CCc1nc2ccccc2s1)c1ccccc1 | 1 | 21* | 5% | 2%
O=C(Nc1nc2ccc([N+](=O)[O-])cc2s1)c1c(F)cccc1F | 17 | 3 | -16% | 16%
CC(=O)c1ccc(Nc2cc(C)nc3c(C)cc(C)cc23)cc1 | -40 | -9 | 4.1µM* | ?
CC(=O)Nc1ccc(N=Cc2ccc[nH]2)cc1 | 41 | 15 | 11% | 15%
Cc1onc(-c2ccccc2)c1C(=O)N/N=C/C=C/c1ccccc1 | -13 | -2 | 4%[46.1 µM] | -1%[46.1 µM]
CN(Cc1c(F)cccc1Cl)C(=O)c1cc2ccccc2o1 | 35 | 37* | 9% | 9%
Cc1cc(Nc2ccc3c(c2)OCCO3)c2cc(Cl)ccc2n1 | 79* | 68* | -26% | 9%
O=C1OC(c2ccc(F)cc2)=N/C1=C\C=C/c1ccccc1 | -7 | -5 | · | ·
COc1ccc(C(=O)C[n+]2cccc3cc(OC)ccc32)cc1 | -8 | 3 | -14% | -11%
O=c1oc2c(O)cccc2cc1-c1nc2ccccc2[nH]1 | 69* | 47* | ? | ?
OC1(CNCc2ccccc2)C2CC3CC(C2)CC1C3 (centres undefined) | -4 | 6 | ? | -16%
CCN1N=C(C)C=C(c2ccccc2)n2c1nc1ccccc12 | 15 | -1 | · | ·
COc1ccc(CNC(=O)c2nc(S(=O)(=O)Cc3ccccc3)ncc2Cl)cc1 | 15 | 29* | -7%[46.1 µM] | ?
COc1ccccc1C(=O)NCC(c1cccs1)N1CCc2ccccc21 (centres undefined) | · | · | ? | -10%
COC(=O)C1(C)NC(=O)c2ccccc2N1 (centres undefined) | 1 | 15* | · | ·
CN(C)NC(=O)C12CCC(C)(C(=O)O1)C2(C)C (centres undefined) | -15 | 2 | · | ·
CC(=O)Nc1ccc(C2Nc3cc(C)c(C)cc3NC3=C2C(=O)CC(C)(C)C3)cc1 (centres undefined) | 40* | 36* | · | ·
SMILES | Shiga toxin inh | Cycloheximide cs | MARV entry inh | Lassa entry inh
COCCNP(=O)(c1ccccc1)c1nc2ccccc2s1 (centres undefined) | -25 | -2 | · | ·
FC(F)(F)c1ccc(-c2noc(-c3ccccc3)c2I)cc1 | + | 46* | · | ·
COc1ccc(CC(=O)c2ccc(OC)c(OC)c2C)cc1OC | 56* | 23* | ? | ?
Cc1ccc(NC(=O)C2CC(=O)N/C(=N/N=C/c3ccco3)S2)cc1C (centres undefined) | -17 | -9 | -28% | -11%
CC1=CC(c2ccc(Cl)cc2)n2nc(NC(=O)CCC(=O)O)nc2N1 (centres undefined) | -3 | -1 | 2%[46.1 µM] | 24%
Cn1c(=O)cc(OCC(=O)NCc2ccc(F)cc2Cl)c2ccccc21 | · | · | 12%[46.1 µM] | ?
CCOc1cc(/C=N/NC(N)=O)cc(Br)c1OCC(=O)Nc1ccccc1C | -16 | -5 | 11µM* | -4%
COc1cc(C)ccc1OCCCON1C(=O)CCC1=O | 20* | 11 | -3% | 6%
Cc1nn2c(=O)cc(COC(=O)c3cccc(NC(=O)c4cccs4)c3)nc2s1 | · | · | · | 20%[46.1 µM]
CCOC(=O)c1ccc(N/C=C2\CCCCC2=O)cc1 | 48* | 25* | -27% | ?
C=CCc1cccc2cc(-c3nc4ccc(C)cc4[nH]3)c(=O)oc12 | 91* | 36* | · | 0%[46.1 µM]
CCc1cccc(C)c1NC(=O)Cn1ccn(Cc2ccc(Cl)cc2)c(=O)c1=O | · | · | · | 1%[46.1 µM]
O=C(Nc1ccccc1F)c1ccc(CSc2ncccn2)cc1 | 86* | 30* | ? | ?
COc1ccc(/C=C/C2=CCN(Cc3ccc(OC)cc3)CC2)cc1 | -8 | -4 | 4.5µM* | -16%[46.1 µM]
Cc1ccnc(NS(=O)(=O)c2ccc(NC(=O)/C=C/c3cccs3)cc2)n1 | 24 | -2 | · | ·
CSCC[C@H](NC(=O)[C@H](CO)NC(=O)[C@H](Cc1ccc(O)cc1)NC(=O)[C@@H](N)CO)C(=O)N[C@@H](CCC(=O)O)C(=O)N[C@@H](Cc1cnc[nH]1)C(=O)N[C@@H](Cc1ccccc1)C(=O)N[C@@H](CCCNC(=N)N)C(=O)N[C@@H](Cc1c[nH]c2ccccc12)C(=O)NCC(=O)N[C@@H](CCCCN)C(=O)N1CCC[C@H]1C(=O)N[C@H](C(=O)NCC(=O)N[C@@H](CCCCN)C(=O)N[C@@H](CCCCN)C(=O)N[C@@H](CCCNC(=N)N)C(=O)N[C@@H](CCCNC(=N)N)C(=O)N1CCC[C@H]1C(=O)N[C@H](C(=O)N[C@@H](CCCCN)C(=O)N[C@H](C(=O)N[C@@H](Cc1ccc(O)cc1)C(=O)N1CCC[C@H]1C(=O)O)C(C)C)C(C)C)C(C)C | -6 | -7 | · | ·
COC(=O)COc1ccc(S(=O)(=O)Nc2ccc3c(c2)OCO3)cc1 | 15 | 4 | -2% | 21%
